Assay outcomes as filed in PubChem BioAssay.
Rows were chosen to be rich in hits. Some 4.9% of all compounds tested hit in one or more screens of this group.
OTUD3 inh: blocks human OTUD3 ubiquitin-rhodamine cleavage | inhibition, % at 25 µM | hit rate 0.7% among 47,000 | purified OTUD3, Ub-rhodamine fluorescence, 2 h | Q5T2D3
USP8 inh: inhibitors of human USP8 deubiquitinase. hit rate 4.2% among 47,000. P40818. purified USP8, Ub-rhodamine cleavage fluorescence, 30 min. inhibition, % at 20 µM. AID 1645853
USP10 inh: human USP10 deubiquitinase inhibition; purified USP10, Ub-rhodamine fluorescence, 60 min; inhibition, % at 20 µM; hit rate 1.1% among 47,000; AID 1645856
Target sequence (Q14694 whole entry, looked up): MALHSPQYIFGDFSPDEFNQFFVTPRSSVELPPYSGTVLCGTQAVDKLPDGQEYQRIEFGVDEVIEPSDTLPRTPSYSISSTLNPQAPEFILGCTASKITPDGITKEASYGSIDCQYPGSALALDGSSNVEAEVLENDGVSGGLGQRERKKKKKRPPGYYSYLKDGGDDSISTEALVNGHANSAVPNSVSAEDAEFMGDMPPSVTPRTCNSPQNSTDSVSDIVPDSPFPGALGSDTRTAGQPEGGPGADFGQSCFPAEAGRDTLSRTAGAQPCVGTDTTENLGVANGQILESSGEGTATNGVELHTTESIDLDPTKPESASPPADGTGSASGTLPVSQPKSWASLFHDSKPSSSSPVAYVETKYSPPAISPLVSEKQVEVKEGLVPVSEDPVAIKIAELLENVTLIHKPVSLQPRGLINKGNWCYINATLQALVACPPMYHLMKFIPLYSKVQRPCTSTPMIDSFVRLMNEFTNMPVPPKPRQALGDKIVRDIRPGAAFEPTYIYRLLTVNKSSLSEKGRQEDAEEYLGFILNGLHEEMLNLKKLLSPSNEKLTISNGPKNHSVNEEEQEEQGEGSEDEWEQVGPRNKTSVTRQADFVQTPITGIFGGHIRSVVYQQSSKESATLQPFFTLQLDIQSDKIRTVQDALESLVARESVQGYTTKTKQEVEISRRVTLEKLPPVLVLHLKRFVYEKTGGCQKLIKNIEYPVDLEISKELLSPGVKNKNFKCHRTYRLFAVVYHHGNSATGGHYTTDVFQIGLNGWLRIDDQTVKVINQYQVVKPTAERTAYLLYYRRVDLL
USP7 block: blocks human USP7 ubiquitin-rhodamine cleavage; Q93009; purified USP7, Ub-rhodamine cleavage fluorescence; inhibition, % at 20 µM; hit rate 0.3% among 47,000
UCHL1 block: blocks human UCHL1 ubiquitin-rhodamine cleavage. P09936. purified UCHL1, Ub-rhodamine cleavage fluorescence. inhibition, % at 20 µM. hit rate 0.2% among 47,000. AID 1645859
Hits are given with their value; i = inactive; nt = no result shown. Rule as the data show it: active = inhibition above about 30%; inactive = the rest.

SMILES	OTUD3 inh	USP8 inh	USP10 inh	USP7 block	UCHL1 block
COc1ccc(NC(=O)c2ccc(N3C(=O)N4CCc5c([nH]c6ccc(OC)cc56)[C@@]4(C)C3=O)cc2)cc1	i	30.9	i	i	i
C=C(C)[C@@H]1CC[C@]2(C)[C@H](CC[C@@H]3[C@@H](C(C)(O)CCC=C(C)C)CC[C@]32C)[C@@]1(C)CCC(=O)O (stereo partly drawn)	87.5	91.3	92.9	85.2	44.5
O=C(CCc1nc(-c2cccnc2)no1)Nc1ccc(Cl)cc1	i	i	i	i	i
CC1(C(=O)NC2CCCC2)Cn2c(ccc2-c2ccco2)C(=O)N1Cc1ccccc1 (stereo not drawn)	i	56.9	i	i	i
CC(=O)Nc1ccc(SCc2nc3ccccc3nc2C)cc1	i	39	i	i	i
COc1cccc(NC(=O)Nc2ccc3nc4n(c(=O)c3c2)CCCC4)c1	i	50	i	i	i
CNC(=O)Cc1ccc(NC(=O)/C=C/c2cn(-c3ccccc3)nc2-c2ccc(F)cc2)cc1	i	33.6	i	i	i
FC(F)(F)c1cc(C(F)(F)F)c2sc(Nc3ccccc3)nc2n1	i	92.3	i	i	i
COCCn1ccc2nc(C)c(C(=O)Nc3ccc4c(c3)OCO4)cc2c1=O	i	75	i	i	i
COc1ccc(N2CCN(C3=NC(CC(=O)Nc4ccccc4)C(=O)N3)CC2)cc1 (stereo not drawn)	i	36.4	i	i	i
O=C(Cn1cnc2cc([N+](=O)[O-])ccc2c1=O)NCc1ccc2c(c1)OCO2	i	39.1	i	i	i
CC(NC(=O)c1ccccc1)c1nc2ccccc2n1CC(=O)Nc1ccc(F)cc1 (stereo not drawn)	i	66	i	i	i
CCOc1ccccc1NC(=O)C1CC(=O)Nc2nc3ccccc3n21 (stereo not drawn)	i	39	i	i	i
NC(=O)c1ccc(NC(=O)Cc2cc(-c3ccc(F)cc3)on2)cc1	i	i	i	i	i
O=C(Nc1c2c(nn1-c1ccc([N+](=O)[O-])cc1)CS(=O)(=O)C2)c1cccs1	i	i	i	i	i
Cc1noc(/C=C/Nc2cc(Cl)cc(Cl)c2)c1[N+](=O)[O-]	i	i	i	i	i
Cc1nn(-c2ccccc2)c2c1C(c1cccnc1)c1c(ncn3nc(-c4cccc5ccccc45)nc13)O2 (stereo not drawn)	i	i	i	i	i
CC(C)c1ccc(NC(=O)Cn2c(CNC(=O)c3ccccc3)nc3ccccc32)cc1	i	i	i	i	i
Cc1cc(C)cc(NC(=O)C2CC(=O)Nc3nc4ccccc4n32)c1 (stereo not drawn)	i	46	40	i	i
O=C(CC[C@@H]1NC(=O)N(Cc2ccccc2)C1=O)Nc1ccc2c(c1)OCO2	i	i	i	i	i
Cc1nn(-c2ccc(C(=O)N3CCCCC3)cc2)c2c1C(=O)CCC2	i	i	i	i	i
Cc1cccc(OCCn2c(NC(=O)c3ccc(Cl)cc3)nc3ccccc32)c1	i	66	i	i	i
Cc1ccc(S(=O)(=O)N2CCCn3c(nc4ccccc43)C2)cc1	i	i	i	i	i
Cc1cccc(NS(=O)(=O)c2ccc(C)c(C(=O)N3CCCc4ccccc43)c2)c1	i	i	i	i	i
O=C(NCc1ccc2c(c1)OCO2)c1cc2c(s1)CCC2	i	79.0	47.3	i	38.5
SMILES	OTUD3 inh	USP8 inh	USP10 inh	USP7 block	UCHL1 block
O=C(COC(=O)C(c1ccccc1)c1ccccc1)NCc1ccccc1	i	i	i	i	i
Cc1nnc(-c2ccc3ccn(CC(=O)N4CCN(c5ccccc5)CC4)c3c2)o1	73	96	47	i	i
O=C(Cc1nnc(-c2cnccn2)o1)Nc1ccc(C(F)(F)F)cc1	i	55	i	i	i
O=C(NCc1ccccc1F)c1c(O)c2cnn(Cc3ccccc3)c2[nH]c1=O	i	79.6	i	i	i
Cc1nn2c(CNS(=O)(=O)Cc3ccc(C)c(C)c3)c(C)nc2s1	i	i	i	i	i
Cc1ccc(NC(=O)c2cc3c(s2)CCC3)cc1	i	48.7	i	i	i
Cc1cc2cc(CNC(=O)c3ccccc3C(=O)O)ccc2n1C	i	56	i	i	i
CCOC(=O)c1noc2nc(C)nc(NCc3ccccc3OC)c12	i	43	i	i	i
COC[C@H]1CCCN1C(=O)CC[C@H]1CNC(=O)[C@@H]2[C@@H](CCN2C2CCCCC2)N1C	i	i	i	i	i
O=C(NCc1cccc(Cl)c1)c1cc(CN2CCOCC2)on1	i	i	i	i	i
CCN1CCN(C(=O)c2sc(-c3ccc(F)cc3)nc2C)CC1	i	i	i	i	i
O=C1CC(c2ccccc2OCc2ccccc2)c2sccc2N1 (stereo not drawn)	i	i	i	i	i
COC(=O)c1ccc(S(=O)(=O)N(Cc2ccc(C(N)=O)cc2)C2CC2)cc1	i	i	i	i	i
CCOCc1ccc(C(=O)N[C@H](C)c2nc3cc(-c4ccc(OC)cc4)ncn3n2)cc1	i	i	35	i	i
O=C(NNc1ncc(C(F)(F)F)cc1Cl)c1cccn1-c1ncc(C(F)(F)F)cc1Cl	i	i	i	i	i
COc1cc(NS(=O)(=O)c2ccc(NC(=O)COc3ccc(C)cc3Br)cc2)nc(OC)n1	i	i	38	i	i
COc1ccc(OCC(=O)Nc2cc(C)c(O)c(-c3nc4ccccc4o3)c2)cc1	i	i	i	i	i
O=S(=O)(c1ccccc1)n1nc(-c2cccnc2)nc1NCc1cccc(Cl)c1	i	i	i	i	i
Cc1ccc(S(=O)(=O)C(CNC(=O)c2ccc(Cl)cc2Cl)c2cccnc2)cc1 (stereo not drawn)	i	i	i	i	i
COc1ccc(OC)c(NC(=O)c2ccc(-n3nnnc3SC)cc2)c1	i	i	i	i	i
COc1ccc2cc3n(c2c1)CC(C)(C(=O)NC1CCCC1)N(Cc1ccc(C)cc1)C3=O (stereo not drawn)	i	i	i	i	i
Cc1nc2c(c(-c3ccc(O)cc3)n1)CCNCC2	i	46	i	i	i
O=c1[nH]c(C2CCN(S(=O)(=O)c3ccc(S(=O)(=O)N4CCOCC4)cc3)CC2)nc2c1nnn2Cc1ccc(F)cc1	i	89	45	30	31
COc1ccc(-c2cn3c(-c4ccccc4)c(-c4ccccc4)nc3n2CCc2ccccc2)cc1	i	73	i	i	i
Cc1cccc(NC(=O)c2cc(-c3cnc(-c4ccnn4C)nc3)cn2C)c1	i	i	i	i	i
SMILES	OTUD3 inh	USP8 inh	USP10 inh	USP7 block	UCHL1 block
Cc1ccc(N2C(=O)CN(S(C)(=O)=O)CC2(C)C(=O)NC2CCCCC2)cc1 (stereo not drawn)	i	i	i	i	i
CCc1ccc(NC(=O)CSc2[nH]c(=O)c(C(=O)O)cc2C#N)cc1	i	54.5	i	i	i
CCOc1ccc(S(=O)(=O)n2ccc(C)n2)c2ccccc12	i	i	i	i	i
Cn1c(=O)n(Cc2cccnc2)c(=O)c2cnc(-c3ccncc3)nc21	i	i	i	i	i
C=C1Nc2ccccc2C(=O)N1c1cccc(NC(=O)c2ccc(C)c(C)c2)c1	30.2	i	i	i	i
COc1cc(O)cc2c1C(=O)OC(C)CCCCCCC2 (stereo not drawn)	i	i	38.0	i	i
Cc1ccc2[nH]c(=O)c(-c3noc(-c4cccnc4)n3)cc2c1	i	i	i	i	i
CCOc1ccc2nc(NC(=O)CCOc3ccccc3C)sc2c1	i	i	i	i	i
Cc1c(OCC(=O)NCC(=O)N2CCC3(O)CCCCC3C2)ccc2c3c(c(=O)oc12)CCCC3 (stereo not drawn)	41.0	i	i	i	i
